According to PubChem BioAssay (NCI):
Compounds without any hit were thinned out: in the full panel of roughly 79,000, 15% have a hit. Activity calls are given as the source filed them. Cut-off read from the data, not from the text of the source: active = growth inhibition above about 70%; inactive = the rest.

Legend:
[1] = NCI Yeast Anticancer Drug Screen. Data for the rad50 strain (AID 155);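 note: 0% = growth of vehicle-only cultures of the same strain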; settings: S. cerevisiae rad50 strain growth inhibition; at 50.0 µM; active compounds read high
Method in brief: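 Relative growth inhibition (compound vs vehicle) was measured in yeast with a defined repair-gene alteration.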

[2] = NCI Yeast Anticancer Drug Screen. Data for the mec2-1 strain (AID 157); settings: S. cerevisiae mec2-1 strain, at 50.0 µM, active compounds read high
Method in brief: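 Using mec2-1 yeast: add compound, measure growth, express inhibition versus vehicle-treated cultures.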

[3] = NCI Yeast Anticancer Drug Screen. Data for the sgs1 mgt1 strain (AID 161);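 note: 0% = growth of cultures given vehicle only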; settings: S. cerevisiae sgs1 mgt1 strain, at 50.0 µM, active compounds read high
Method in brief: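 Growth of a repair-deficient yeast mutant was monitored after compound treatment and expressed as inhibition relative to vehicle-treated cultures.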

[4] = NCI Yeast Anticancer Drug Screen. Data for the cln2 rad14 strain (AID 165);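 note: 0% = growth equal to vehicle treated cultures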; settings: S. cerevisiae cln2 rad14 strain, at 50.0 µM, active compounds read high
Method in brief: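 Yeast strain cln2 rad14, bearing defects in cell cycle control and DNA repair, serves as the test system; values reflect growth inhibition compared with vehicle.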

[5] = NCI Yeast Anticancer Drug Screen. Data for the bub3 strain (AID 167); settings: S. cerevisiae bub3 mutant strain, at 50.0 µM, active compounds read high
Method in brief: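 Screening used yeast with an engineered genetic alteration affecting cell cycle control. Compound-exposed cultures were compared with vehicle cultures, and reduced growth was taken as inhibition.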

[6] = NCI Yeast Anticancer Drug Screen. Data for the mlh1 rad18 strain (AID 175); settings: S. cerevisiae mlh1 rad18 strain growth inhibition; at 50.0 µM; active compounds read high
Method in brief: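 Steps: expose repair-defective yeast to compound; measure growth; express inhibition against vehicle-treated controls.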

Measured: growth inhibition

CC(C)OCN1COCN=C1NC#N
inactive: [1] 38.2% | [2] 12.2% | [3] 23.1% | [4] 28.7% | [5] -10.4% | [6] 33%

COc1cc(CC2COC(=O)C2Cc2ccc(O)c(OC)c2)ccc1O (configuration not stated)
inactive: [1] -4.85% | [2] 12.1% | [3] 0.35% | [4] -15.8% | [5] 22.4% | [6] 6.4%

O=C1NC(=O)C(F)(F)C1(F)F
inactive: [1] 4.9% | [2] 7.3% | [3] -6.45% | [4] -1.1% | [5] 0.25% | [6] 4.35%

O=C1c2cn[nH]c2C(c2ccccc2)N1c1ccccc1 (configuration not stated)
inactive: [1] 44.1% | [2] 6.8% | [3] 22.6% | [4] 24.3% | [5] 27.9% | [6] 38.9%

O=C1CCCCCN1
inactive: [1] 18.5% | [2] 1.55% | [3] -9.95% | [4] -11.3% | [5] -5.1% | [6] 18.1%

N#CC1(C(c2cccc3ccccc23)c2cccc3ccc4ccccc4c23)CC(=O)OC1=O (configuration not stated)
inactive: [1] 5.25% | [2] -11.4% | [3] 14.1% | [4] 12.1% | [5] -2.55% | [6] 9.65%

CCOC(=O)c1ccc(NC(=O)Nc2ccc(F)c([N+](=O)[O-])c2)cc1
inactive: [1] 7.3% | [2] 46.1% | [3] 46.5% | [4] 7% | [5] 28.9% | [6] 23.6%

NC(N)=NS(=O)(=O)c1ccc(Nc2c3ccccc3nc3c(C(=O)NNCCO)cccc23)cc1
inactive: [1] -10.1% | [2] -2.85% | [3] 25.6% | [4] -7.7% | [5] 15.9% | [6] -1.65%

COc1ccc(C(=O)CC(=O)CCC(=O)Nc2cc(C)ccc2C)cc1
inactive: [1] -6.55% | [2] 5.2% | [3] 18.2% | [4] -7.75% | [5] 5.25% | [6] 25.1%

CC(SC(=S)SC(C)C(=O)O)C(=O)O (configuration not stated)
inactive: [1] 6% | [2] 15.3% | [3] 22.3% | [4] 44% | [5] -6.1% | [6] 15.3%

CCOS(=O)(=O)c1ccc(F)c([N+](=O)[O-])c1
inactive: [1] 7.3% | [2] 5.6% | [3] -1.9% | [4] -47% | [5] 2.65% | [6] -2.1%

Nc1nc(N)c2cc(N3CCCC3c3ccc(Cl)cc3)ccc2n1 (configuration not stated)
active: [1] 90.8% | [2] 92.5% | [3] 91.5% | [4] 90.5% | [5] 91.6% | [6] 91%

CN(C)CCCNC(=O)CCNC(=O)c1cc(NC(=O)c2cc(NC(=O)c3cc(NC(=O)c4nccn4C)cn3C)cn2C)cn1C
inactive: [1] 24.4% | [2] -23.4% | [3] -17.2% | [4] 12.4% | [5] -5.15% | [6] 7.15%

O=C1CSC(=S)N1/N=C/c1ccc([N+](=O)[O-])s1
active: [1] 97.8% | [2] 98.8% | [3] 98.3% | [4] 98.5% | [5] 98.8% | [6] 98.8%

CCN(CC)CC(O)CN1CCCc2ccccc21 (configuration not stated)
inactive: [1] -9.4% | [2] 1.5% | [3] 0.6% | [4] -5.4% | [5] 7.85% | [6] -13.4%

Clc1ccc2c(c1)nnn2OC1CCCC1
inactive: [1] 10.4% | [2] -3.7% | [3] -11.1% | [4] -24.9% | [5] -10.8% | [6] -6.8%

CC(=O)CC(=O)OC1CC(C)CCC1C(C)C (configuration not stated)
inactive: [1] 12.2% | [2] -24.4% | [3] -6.25% | [4] 15.3% | [5] -26.1% | [6] 23.1%

Cn1ncc2c(NN)nc(Cl)nc21
inactive: [1] 8.6% | [2] -18.7% | [3] -4.55% | [4] -18.4% | [5] -14.8% | [6] 7%

c1csc(C(NC2=NCCO2)C2CC2)c1 (configuration not stated)
inactive: [1] -32.9% | [2] -11.2% | [3] -22.9% | [4] -25.1% | [5] -27.5% | [6] 41.8%

CN1C(=O)N(C)C(N2CCCC2)c2c1nc1ccccn1c2=O (configuration not stated)
inactive: [1] -11.7% | [2] -30.8% | [3] -41.8% | [4] 5.15% | [5] -5% | [6] -29.4%

CCN(CC)C(=O)c1ccccc1C
inactive: [1] 17.2% | [2] -2.65% | [3] -9.7% | [4] 6.7% | [5] -3.85% | [6] 0.45%

Cc1ccc(C(=O)O)c(O)c1
inactive: [1] 11.7% | [2] -1.7% | [3] -14.8% | [4] -13.9% | [5] -26% | [6] -2.5%

C1CCCC2(CCC1)OCCO2
inactive: [1] 0.7% | [2] 10.4% | [3] -4.05% | [4] -9.55% | [5] 17.1% | [6] 1.65%

Oc1c(Br)cc(Br)cc1/C=N/c1nc(-c2ccccc2)cs1
active: [1] 98.5% | [2] 92.1% | [3] 99% | [4] 92.5% | [5] 97.4% | [6] 99%

O=C(O)Cc1ccc(Oc2ccc(CC(=O)O)cc2)cc1
inactive: [1] -4.15% | [2] -9.5% | [3] 1.85% | [4] -48.8% | [5] -8.75% | [6] 0.55%

O=C(O)CSc1c(Cl)c(=O)oc2ccc(Cl)cc12
inactive: [1] 30.3% | [2] -6.6% | [3] 20.2% | [4] -2% | [5] 17% | [6] 43.9%

CCOC(=O)/C=C(/C)N(CC)CC
inactive: [1] 23.9% | [2] -4% | [3] 12.2% | [4] 11.3% | [5] -5.05% | [6] 19.9%

N#CCCN(CCC#N)CCN(CCN(CCC#N)CCC#N)CCN(CCC#N)CCC#N
inactive: [1] -8.1% | [2] -0.25% | [3] -6.4% | [4] 2.1% | [5] -15.2% | [6] -10.8%

O=C(Nc1ccccc1)OCC#CCOC(=O)Nc1ccccc1
inactive: [1] 27.4% | [2] 11.7% | [3] 17.6% | [4] -60.5% | [5] 2.45% | [6] 11%

O=c1n(-c2ccccc2)c(=O)n2n1C1C3C4C3C2C2(F)C4C12 (configuration not stated)
inactive: [1] -6.95% | [2] 14.3% | [3] 19.9% | [4] 8.6% | [5] 7.75% | [6] 9.6%

CC(=O)/C=C(\O)c1c(C)[nH]c2ccccc12
inactive: [1] -16% | [2] 9% | [3] -3.95% | [4] -41.4% | [5] -11.9% | [6] -5.95%

S=C(S)N1CCN(c2ccc(Cl)c(Cl)c2)CC1
inactive: [1] 4% | [2] -1.65% | [3] 20.9% | [4] 2.95% | [5] 8.1% | [6] 57.6%

CCCCCCCCCCCCCCCCc1c(C)ncn(C)c1=O
inactive: [1] -13.9% | [2] 2% | [3] 5.4% | [4] -8.15% | [5] -9.2% | [6] -49%

O=C(CCC1CCCCC1=O)c1ccc(Br)cc1 (configuration not stated)
inactive: [1] 6.2% | [2] -15.8% | [3] 12.7% | [4] -6.95% | [5] -6.55% | [6] -10.2%

CCn1nc(C(=O)O)c(=O)c2cc3c(cc21)OCO3
inactive: [1] 8.1% | [2] 7.2% | [3] -9.85% | [4] -15.7% | [5] -3.9% | [6] 7.4%

CCN(CC)CCCNc1c2c(nc3ccc(Cl)cc13)CCCC2
inactive: [1] -20.1% | [2] -9.35% | [3] 0.6% | [4] -8.1% | [5] -11.8% | [6] 2.75%

O=C(Nc1ccccc1Br)c1cccc([N+](=O)[O-])c1O
inactive: [1] 37.5% | [2] 35.2% | [3] 45.5% | [4] 38.2% | [5] 29.4% | [6] 37.1%

COc1ccc(-n2cnc3c(cnn3C3OC(CO)C(O)C3O)c2=O)cc1 (configuration not stated)
inactive: [1] 8.7% | [2] 2.95% | [3] 8.45% | [4] 23.3% | [5] -4.25% | [6] 3.3%

NCC(O)C(F)(F)F (configuration not stated)
inactive: [1] -5.2% | [2] -7.9% | [3] -27.3% | [4] -15.1% | [5] 1.75% | [6] -14.5%

Cc1ccc(N2C(=O)CSC2=S)cc1F
inactive: [1] 1.55% | [2] 6.55% | [3] 47.4% | [4] 8.15% | [5] 5.6% | [6] 10.7%

COc1cccc(-n2cnc3c(SC)ncnc32)c1
inactive: [1] 8.8% | [2] 3.9% | [3] 4.75% | [4] -27.9% | [5] 19.1% | [6] 1.6%

NC(=O)C12OC1(Cl)CCCC2(Cl)Cl (configuration not stated)
inactive: [1] 1.05% | [2] -27.9% | [3] 8.5% | [4] 9.05% | [5] 18% | [6] 18.2%
